# NLRP3 yeast inh = NALP3 inflammasome inhibitors in reconstituted yeast, primary screen, luminescence, uHTS | Yeast reconstituted NLRP3/ASC/caspase-1, beta-gal luminescence, 24 h | inhibition, % at 10 µM | hit rate 0.39% among 330,000 | AID 2825, 2010;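 active = inhibition of 50% or more; inactive = inhibition below 50%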;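 also: plate controls were induced DMSO wells for no effect and uninduced yeast grown without galactose for full effect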
# PERK inhibitor = block of dimerizer-induced PERK translation repression, primary screen, PERK inhibitor project, CHO PERK-DD cells, SEAP luminescence, HTS; Eukaryotic translation initiation factor 2-alpha kinase 3 (Homo sapiens), Q9NZJ5; CHO PERK-DD fusion, SEAP luminescence translation reporter; inhibition, % at 5.6 µM; hit rate 0.17% among 220,000; AID 1416, 2008;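 active = inhibition above the mean inhibition of all tested compounds plus 3 SD, set separately per screening campaign, cut at about 2.9% in these data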;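 also: PERK kinase domain activated by AP20187 dimerizer at 100 nM; 0% = DMSO with dimerizer and 100% = rapamycin at 8.4 µM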
# Yeast superoxide = reduction of superoxide in aged yeast, primary screen, HTS; S. cerevisiae aged cells, superoxide DHE fluorescence; hits give low values; superoxide response (% of plate mean), % at 10 µM; hit rate 0.18% among 330,000; AID 2690, 2010;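 active = superoxide response under a set limit, about three screen SD below normal, cut at about 65% in these data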;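 also: yeast aged for seven days with compound at 30 °C before DHE staining; 100% = average MFI of all compound-treated wells on the plate with controls excluded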
# Rce1 inh = yeast Rce1p protease inhibitors, primary screen, biochemical, fluorescence, cell-free homogeneous | calls only | CAAX prenyl protease 2 (Saccharomyces cerevisiae (strain ATCC 204508 / S288c)), Q03530 | hit rate 0.27% among 290,000 | yeast membranes, quenched prenylated peptide cleavage fluorescence;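 active = fall in fluorescence gain of 50% or more versus controls, with final raw signal at or below 3038400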;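 also: plate controls were neutral control wells for no effect and wells lacking membranes for full effect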
# Target sequence (Q03530 whole entry, looked up): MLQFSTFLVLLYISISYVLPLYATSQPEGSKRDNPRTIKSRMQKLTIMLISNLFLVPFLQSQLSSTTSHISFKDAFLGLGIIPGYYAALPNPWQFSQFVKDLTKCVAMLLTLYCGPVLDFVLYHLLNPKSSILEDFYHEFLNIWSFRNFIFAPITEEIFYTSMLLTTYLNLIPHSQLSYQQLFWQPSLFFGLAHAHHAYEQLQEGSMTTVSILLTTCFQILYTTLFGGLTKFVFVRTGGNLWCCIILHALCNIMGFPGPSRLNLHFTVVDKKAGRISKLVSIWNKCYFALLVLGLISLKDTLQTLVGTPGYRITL
# V-ATPase pHluor = regulators of yeast V-ATPase proton pumping, primary screen, pHLuorin cytosolic pH fluorescence. S. cerevisiae. response, % at 10 µM. hit rate 0.37% among 350,000. AID 504577, 2011; in the data active = response mostly above about 7.3%, no sharp cut-off; inactive = mostly below about 5.4%; also: actives read high
# NALP1 yeast inh = NALP1 inflammasome inhibitors in reconstituted yeast, colorimetric, S. cerevisiae, triplicate retest; S. cerevisiae NALP1/ASC/caspase-1 growth, X-gal OD620, 72 h; hit rate 0.61% among 280,000; AID 2071, 2009; inhibition, % at 10 µM; in the data active = inhibition mostly above about 24%, no sharp cut-off; inactive = mostly below about 32%
# * marks the source's active call; other numbers are inactive results; i = inactive; x = no result shown; + = active, no number. Shown are actives, neighbours in structure and some others; about 1.6% of the full set was active somewhere.
SMILES,NLRP3 yeast inh,PERK inhibitor,Yeast superoxide,Rce1 inh,V-ATPase pHluor,NALP1 yeast inh
CC(=O)N1CC2(CC(c3ccccc3C(F)(F)F)=NO2)CN1c1ccc(Cl)cc1 (stereo unspecified),x,x,x,x,0,x
CCCCNC1c2ccccc2C(=O)N1Cc1ccccc1 (stereo unspecified),36,x,103,i,17*,-4
CCCCCCCCOC(=O)c1cc([N+](=O)[O-])c(Sc2ncnc3nc[nH]c23)c([N+](=O)[O-])c1,x,x,x,x,1,x
Cn1c(SCC(=O)NC2CCCCC2)nnc1-c1cccnc1,17,x,117,i,-2,-4
C[C@H]1CN([C@@H](C)CO)S(=O)(=O)c2ccc(-c3ccccc3)cc2O[C@H]1CN(C)C(=O)C1CCC1,x,x,x,x,-1,x
CCCc1c(C(=O)N/N=C/c2ccc3c(c2)OCO3)nnn1-c1nonc1N,x,x,x,x,-1,x
N/C(Cc1ccc([N+](=O)[O-])cc1)=N\OC(=O)c1ccccc1Br,20,0,89,i,1,68*
Cc1cccc(C)c1NC(=O)CN(C)C(=O)c1ccc2c(=O)n3c(nc2c1)CCC3,2,x,65*,x,-7,x
N#Cc1c2ccc([N+](=O)[O-])cc2[n+]([O-])n1-c1ccccc1,-7,x,74,x,28*,x
Cc1cc(C)n(C(CC(=O)N2CCc3ccccc3C2)C(=O)O)n1 (stereo unspecified),1,0,99,i,16*,3
O=C(Nc1nc(-c2cccc3ccccc23)cs1)c1ccc2c(c1)S(=O)(=O)c1ccccc1C2=O,19,1,127,i,21*,21
C[C@H]1CN([C@@H](C)CO)C(=O)CCCn2nncc2CO[C@@H]1CN(C)Cc1ccncc1,x,x,x,x,2,x
Cc1cc(C(=O)Nc2ccc3c(c2)OCCO3)ccc1[N+](=O)[O-],18,x,108,i,-1,41*
COC(=O)C1=C(C)NC(C)=C(C(=O)OC)C1C(=O)OCC(=O)NC1CCCCC1C (stereo unspecified),x,x,x,x,0,x
Cc1ccc(N2CCN(c3ccc(C)cc3)C2c2cccnc2)cc1,29,0,95,i,-1,40*
COC(=O)C1=C(C)NC(=O)NC1c1ccc(OC(=O)c2ccco2)cc1 (stereo unspecified),0,-1,94,i,-2,18*
N#CC(=C1C=C(Br)C(=NO)C=C1Cl)c1cccc2ccccc12,x,x,x,x,2,x
CCCc1nnc(NC(=O)c2cc3ccccc3oc2=O)s1,4,0,103,i,0,40*
CCn1c(SCC(=O)O)nc2sc3c(c2c1=O)CCC3,6,0,102,i,-2,11
COc1ccc(C)cc1NC(=O)CCC(=O)Nc1ccc2nc(N3CCN(C)CC3)cc(C)c2c1,-3,-1,91,+,x,4
O=C(NCCc1ccccc1)C1CCN(c2ncccn2)CC1,21,0,68,i,14*,1
Cc1cccc2sc(N(CCN(C)C)C(=O)c3ccc4ccccc4c3)nc12,21,x,93,+,0,10
CN(C)C(=O)CSc1cnc2ccccc2n1,21,0,103,i,3,28*
CNC(=O)CSc1cnc2ccccc2n1,3,1,102,i,-1,-11
CC(C)c1ccc(N2C(=O)CC(Sc3ncn[nH]3)C2=O)cc1 (stereo unspecified),15,0,85,i,8,101*
SMILES,NLRP3 yeast inh,PERK inhibitor,Yeast superoxide,Rce1 inh,V-ATPase pHluor,NALP1 yeast inh
O=C(COC(=O)c1cccc(OC(F)F)c1)Nc1cc(S(=O)(=O)N2CCCC2)ccc1Cl,x,x,x,x,2,x
Cc1cc(=O)[nH]c(N2CCN(C(c3ccccc3)c3ccccc3)CC2)n1,15,-1,97,i,19*,12
C(=N\Nc1nncc2ccccc12)/c1ccccn1,18,x,80,i,2,37*
C[C@H](CO)N1C[C@H](C)[C@H](CN(C)S(=O)(=O)c2ccccc2F)OCc2cnnn2CCCC1=O,x,x,x,x,0,x
O=[N+]([O-])c1cc(Cl)c2cccnc2c1O,1,0,180,i,2,2
COc1cccc(-c2cc(C(=O)N3C(C)CCCC3C)no2)c1 (stereo unspecified),10,-1,102,i,2,43*
CC(C)(C)S(=O)N1Cc2cc(=O)n(Cc3ccccc3)c(CCO)c2[C@@H]1CCO (stereo partly specified),x,x,x,x,-1,x
Nc1nonc1-n1nnc(C(=O)N/N=C/c2cccc(Cl)c2)c1CSc1ccc(Cl)cc1,6,0,104,+,-3,4
O=c1[nH]c(-c2ccccc2)ncc1OCc1ccccc1,x,x,x,x,-2,x
Cc1ccc(S(=O)(=O)N(C)C[C@H]2OCCCC[C@@H](C)Oc3ccc(NC(=O)Cc4ccccc4)cc3C(=O)N([C@H](C)CO)C[C@@H]2C)cc1,x,x,x,x,3,x
CC(C)c1ccc(/C=C2\SC(=S)N(CCC(=O)NCCCn3ccnc3)C2=O)cc1,4,x,91,+,6,-22
O=C(Nc1ccc2ccccc2n1)c1ccccc1Cl,18,x,117,i,0,10
CN1CC(O)(C(O)C(O)C(O)CO)SC1=S (stereo unspecified),x,x,x,x,3,x
C(=N\N=C\c1ccccc1)/c1ccccc1,12,0,94,i,2,36*
CSc1nn(-c2ccc(C(=O)OC(C(=O)NC(N)=O)C(C)C)cc2)c(=S)s1 (stereo unspecified),14,0,96,i,1,38*
Cc1c(NC(=O)c2ccc(F)cc2)c(=O)n(-c2ccccc2)n1C,17,2,93,i,5,36*
O=C(CSc1nc2ccccc2c(=O)n1NC(=O)Cc1ccccc1)NCc1ccco1,6,0,104,i,1,-5
C[C@H]1CN([C@@H](C)CO)C(=O)CCCn2nncc2CO[C@H]1CN(C)S(=O)(=O)c1ccc2ccccc2c1,x,x,x,x,0,x
O=C(CCCn1c(=O)[nH]c2ccsc2c1=O)NCc1cccs1,-10,1,86,i,-1,21*
OCC1(CC2CCCCO2)CCN(C/C=C/c2ccccc2)CC1 (stereo unspecified),11,-1,106,i,0,39*
Clc1ccc2c(N/N=C/c3ccc(Br)cc3)ccnc2c1,x,0,134,i,1,54*
COc1ccccc1NC(=O)CSc1nnnn1-c1ccccc1F,16,x,91,i,6,8
O=C(C1=C[C@@H](C2CC2)C[C@@H](OCc2ccc(CO)cc2)O1)N1CCN(Cc2ccccc2)CC1,-1,1,114,+,3,3
CN(c1ccc(F)cc1)S(=O)(=O)c1ccc(Cl)c(C(=O)NCC(c2ccco2)N2CCCCC2)c1 (stereo unspecified),22,x,x,x,-2,x
COC(=O)c1ccc(NC(=O)Cc2ccc(C)cc2)cc1,1,1,110,i,1,35*

# Screening data from PubChem BioAssay.
